Data from PubChem BioAssay (Tox21).
Several values for one entry are separate records, joined by “and”; a condition that tells them apart may be missing. Equal values may be shown once. Results filed as inconclusive are left out. Where a call stands in place of a potency, no number is given. Activity calls are given as the source filed them. Unless noted, calls follow the shape of the dose curve; as a rule, active = well fitted curve in the direction sought with a large enough effect in the repeat runs; inconclusive = weak or mixed curves; inactive = no such curve, though single readings can be large; an effect the other way counts as inactive or inconclusive.

Tests used:
[1] = molecular target: Luciferin 4-monooxygenase (Photinus pyralis) (UniProt P08659); assay: qHTS assay to identify small molecule inhibitors of firefly luciferase (AID 1224835); also: nearly all actives have a fitted effect of over 25% in size; also: potency is read from the fitted curve at half-maximal effect
Sequence of Luciferin 4-monooxygenase (Photinus pyralis) (P08659 whole entry, looked up): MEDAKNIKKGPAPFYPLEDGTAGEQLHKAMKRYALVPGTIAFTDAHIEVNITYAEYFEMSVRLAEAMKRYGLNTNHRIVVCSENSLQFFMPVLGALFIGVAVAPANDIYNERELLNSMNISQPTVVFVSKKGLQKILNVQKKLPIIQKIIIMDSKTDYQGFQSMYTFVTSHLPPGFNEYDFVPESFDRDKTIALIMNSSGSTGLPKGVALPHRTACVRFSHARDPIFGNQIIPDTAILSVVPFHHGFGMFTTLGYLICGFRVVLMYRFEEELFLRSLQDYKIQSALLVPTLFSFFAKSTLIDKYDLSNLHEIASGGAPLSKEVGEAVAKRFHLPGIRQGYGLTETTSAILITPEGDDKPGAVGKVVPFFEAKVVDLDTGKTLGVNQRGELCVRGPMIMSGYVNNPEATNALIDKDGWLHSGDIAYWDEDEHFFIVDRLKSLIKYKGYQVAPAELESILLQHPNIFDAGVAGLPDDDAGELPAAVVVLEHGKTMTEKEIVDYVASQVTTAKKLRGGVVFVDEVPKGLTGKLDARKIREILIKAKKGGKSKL
In short: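 Quantitative HTS format; KM concentrations of both substrates. Purified P. pyralis FLuc activity quantified from luminescence images.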

[2] = qHTS assay to identify small molecule antagonists of the constitutive androstane receptor (CAR) signaling pathway - cell viability counter screen (AID 1224837); also: nearly all actives have a fitted effect of over 45% in size; also: potency is read from the fitted curve at half-maximal effect
In short: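 In quantitative HTS format, compounds at 15 concentrations were applied to HepG2 cells double-transfected with hCAR and CYP2B6-2.2kb under 50 nM CITCO stimulation; live-cell protease activity was read after 23 hr via CellTiter-Fluor.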

[3] = qHTS assay to identify small molecule agonists of the estrogen related receptor signaling pathway with the pleiotropic PPARgamma coactivator (PGC) from Tox21 10K library (AID 1224842); also: nearly all actives have a fitted effect of over 15% in size
In short: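 PGC/ERR reporter cells (NTP line) were seeded 2,000 per well, rested 6 h at 37 C/5% CO2, then pin-dosed with compounds in DMSO for 18 h at 37 C; luciferase read by One-Glo luminescence after 30 min at room temperature.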

[4] = molecular target: Thyrotropin receptor (Homo sapiens) (UniProt P16473); assay: qHTS assay to identify small molecule agonists of the thyroid stimulating hormone receptor (TSHR) signaling pathway (AID 1224843; calls by dose curve; also: nearly all actives have a fitted effect of over 45% in size; also: potency is read from the fitted curve at half-maximal effect)
Sequence of Thyrotropin receptor (Homo sapiens) (P16473 whole entry, looked up): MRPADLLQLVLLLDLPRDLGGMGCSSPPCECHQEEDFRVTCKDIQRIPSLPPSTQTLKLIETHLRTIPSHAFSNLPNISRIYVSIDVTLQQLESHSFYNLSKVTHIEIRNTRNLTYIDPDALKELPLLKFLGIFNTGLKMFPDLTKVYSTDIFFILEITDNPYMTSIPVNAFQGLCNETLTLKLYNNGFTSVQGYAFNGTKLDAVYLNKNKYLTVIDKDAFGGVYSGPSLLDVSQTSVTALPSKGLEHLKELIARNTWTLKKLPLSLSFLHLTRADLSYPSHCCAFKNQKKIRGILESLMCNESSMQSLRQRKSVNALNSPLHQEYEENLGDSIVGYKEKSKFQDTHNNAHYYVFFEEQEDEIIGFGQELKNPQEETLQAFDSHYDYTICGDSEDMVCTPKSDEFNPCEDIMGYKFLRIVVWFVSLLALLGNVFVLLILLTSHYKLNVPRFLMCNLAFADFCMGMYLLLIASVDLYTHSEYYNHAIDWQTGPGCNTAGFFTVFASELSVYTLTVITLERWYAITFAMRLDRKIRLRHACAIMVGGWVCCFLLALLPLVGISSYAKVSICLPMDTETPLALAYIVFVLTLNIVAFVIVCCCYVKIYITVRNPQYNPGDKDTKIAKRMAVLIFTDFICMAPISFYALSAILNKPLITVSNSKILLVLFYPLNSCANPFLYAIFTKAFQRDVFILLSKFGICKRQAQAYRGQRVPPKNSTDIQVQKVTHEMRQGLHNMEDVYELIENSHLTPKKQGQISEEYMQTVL
In short: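 Using 15 concentrations per compound in triplicate, cAMP production was monitored in TSHR-HEK293 cells after 30 min compound incubation at RT; HTRF reagents followed, with fluorescence intensity recorded after 1 h.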

[5] = qHTS assay to identify small molecule agonists of the hypoxia (HIF-1) signaling pathway - cell viability counter screen (AID 1224844; calls by dose curve; also: nearly all actives have a fitted effect of over 50% in size; also: potency is read from the fitted curve at half-maximal effect)
In short: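 Same wells as the HIF-1 reporter screen; ME-180 cells carrying HRE-bla, 17 hr treatment at 37C; CellTiter-Glo luminescence read after 30 min at room temperature.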

[6] = molecular target: Nuclear receptor subfamily 1 group I member 3 (Homo sapiens) (UniProt Q14994); assay: qHTS assay to identify small molecule antagonists of the constitutive androstane receptor (CAR) signaling pathway (AID 1224838); also: nearly all actives have a fitted effect of over 40% in size; also: potency is read from the fitted curve at half-maximal effect
Sequence of Nuclear receptor subfamily 1 group I member 3 (Homo sapiens) (Q14994 whole entry, looked up): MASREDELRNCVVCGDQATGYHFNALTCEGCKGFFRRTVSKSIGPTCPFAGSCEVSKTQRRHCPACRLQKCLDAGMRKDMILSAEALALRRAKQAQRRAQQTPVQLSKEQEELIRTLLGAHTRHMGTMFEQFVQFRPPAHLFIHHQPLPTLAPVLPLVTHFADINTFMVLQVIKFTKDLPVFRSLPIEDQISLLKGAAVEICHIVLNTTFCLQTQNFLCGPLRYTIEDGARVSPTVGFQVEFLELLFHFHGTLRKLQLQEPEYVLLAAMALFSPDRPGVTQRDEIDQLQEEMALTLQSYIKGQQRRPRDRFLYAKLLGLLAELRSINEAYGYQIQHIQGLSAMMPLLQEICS
In short: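 CITCO-stimulated (50 nM final) HepG2 cells stably transfected with hCAR and CYP2B6-2.2kb luciferase were exposed to compounds at 15 concentrations for 24 h at 37 C/5% CO2. A luciferase reagent was added and luminescence recorded after 30 min.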

[7] = molecular target: Nuclear receptor subfamily 1 group I member 3 (Homo sapiens) (UniProt Q14994); assay: qHTS assay to identify small molecule agonists of the constitutive androstane receptor (CAR) signaling pathway (AID 1224839); also: nearly all actives have a fitted effect of over 15% in size; also: potency is read from the fitted curve at half-maximal effect
In short: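 Readout: firefly luciferase luminescence via ONE-Glo. System: HepG2 double-stable for hCAR and CYP2B6-2.2kb. Conditions: 15-point compound titration, PK11195 at 0.75 uM final, 24 h incubation.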

[8] = qHTS assay to identify small molecule antagonists of the estrogen related receptor signaling pathway with the pleiotropic PPARgamma coactivator (PGC) from Tox21 10K library (AID 1224841; call rule not given here; also: actives are mostly falling curves and most rising ones were filed inactive; nearly all actives have a fitted effect of over 50% in size; also: potency is read from the fitted curve at half-maximal effect)
In short: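 In the PGC/ERR line, DMSO solutions of test chemicals are pin-delivered to 2,000 cells/well six hours after dispensing. Following eighteen hours' incubation, One-Glo reagent is added and luminescence recorded.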

[9] = qHTS assay to identify small molecule antagonists of the estrogen related receptor signaling pathway with the pleiotropic PPARgamma coactivator (PGC) from Tox21 10K library - cell viability counter screen (AID 1224840; active = well fitted cell-killing curve with a large enough effect in the repeat runs, not every such curve was filed as active; also: nearly all actives have a fitted effect of over 40% in size; also: potency is read from the fitted curve at half-maximal effect)
In short: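 Viability counter screen, PGC/ERR cells: 17.5 h compound exposure at 37 C, CellTiter-Fluor fluorescence endpoint.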

[10] = qHTS assay to identify small molecule agonists of the constitutive androstane receptor (CAR) signaling pathway - cell viability counter screen (AID 1224836); also: nearly all actives have a fitted effect of over 45% in size; also: potency is read from the fitted curve at half-maximal effect
In short: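 Double-stable HepG2 hepatoma cells (hCAR plus CYP2B6-2.2kb) are treated for 23 h at 37 C with test compounds in 15-point concentration series. PK11195 at 0.75 uM final is co-added. Cell viability is quantified by CellTiter-Fluor.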

Row | Compound | Potency [1] | Potency [2] | Potency [3] | Potency [4] | Potency [5] | Potency [6] | Potency [7] | Potency [8] | Potency [9] | Potency [10]
1 | CC(C)c1ccc2c(c1)CC[C@H]1[C@](C)(CN)CCC[C@]21C | inactive | 68.6 µM (active) | inactive | inactive | 49 µM (active) |  |  |  |  | 
2 | OCCN(CCO)c1nc(N2CCCCC2)c2nc(N(CCO)CCO)nc(N3CCCCC3)c2n1 | inactive |  | inactive |  |  | inactive | inactive |  |  | 
3 | CNCc1cc(F)ccc1Oc1ccc(Cl)c(Cl)c1 | inactive | 61.1 µM (active) | inactive | 54.5 µM (active) |  |  |  | inactive |  | 
4 | NC(=O)N1C(=O)C(C(=O)c2cc(Cl)cs2)c2cc(F)c(Cl)cc21 (stereo unspecified) | 71 µM (active) |  | inactive | inactive |  | inactive | inactive | 38.6 µM (active) | 30.6 µM (active) | 
5 | Cc1cc(C2CCCCC2)n(O)c(=O)c1 | inactive | 29.8 µM (active) |  | inactive |  |  |  |  | 26.6 µM (active) | 
6 | Cc1[nH]cnc1C[C@H]1CCc2c(C)c3ccccc3n2C1=O | inactive |  | inactive | inactive | inactive | 59.6 µM (active) | inactive | 23.7 µM (active) |  | 
7 | Nc1nc2ccccc2n1Cc1ccc(F)cc1 | inactive |  | inactive | inactive |  | inactive | 15 µM (active) |  | inactive | 
8 | Oc1ccc(C2(c3ccc(O)cc3)CC3CC2C2CCCC32)cc1 (stereo unspecified) | inactive | 52.3 µM (active) | inactive |  | 33.3 µM (active) |  |  |  | 58.7 µM (active) | 
9 | CN1CCN(CCC(=O)N2c3ccccc3Sc3ccc(C(F)(F)F)cc32)CC1 | inactive | inactive | inactive | inactive |  |  |  |  | 29.8 µM (active) | 
10 | CCCCCCCCCCCCCCCCCC[N+](C)(C)C | inactive | 54.6 µM (active) | inactive |  | 55.1 µM (active) |  | inactive | 54.6 µM (active) |  | 
11 | CCN(Cc1cccnc1)C(=O)c1cccc(Cl)c1[C@]1(C)C(=O)N(Cc2ccc(OC)cc2OC)c2ccc(Cl)cc21 | inactive |  |  |  |  | inactive | inactive |  |  | 
12 | COc1cc(-c2nc(NC(=O)c3cc4cc(C)cc(C)c4n3CC(=O)O)sc2CCC2CCCCC2)c(OC)cc1Cl | inactive |  | inactive | inactive | 25.2 µM (active) |  | inactive |  | 39.7 µM (active) | 
13 | O=C(Nc1cccc([N+](=O)[O-])c1)c1cc2ccccc2cc1O | 1.59 µM (active) | 9.69 µM (active) | inactive | inactive | inactive |  | 2.43 µM (active) |  | 3.86 µM (active) | 
14 | CC(C)(C)C1CCC(CC2=C(O)c3ccccc3C(=O)C2=O)CC1 (stereo unspecified) | inactive |  | inactive | inactive | inactive | inactive | inactive |  |  | 
15 | CS(=O)(=O)CCNCc1ccc(-c2ccc3ncnc(Nc4ccc(OCc5cccc(F)c5)c(Cl)c4)c3c2)o1 | inactive |  | inactive | inactive |  | inactive | inactive |  | 33.5 µM (active) | 
16 | C/C=C1/C(=O)C[C@H]2[C@@H]3CCC4=CC(=O)CC[C@]4(C)[C@H]3CC[C@]12C | inactive |  |  |  | inactive | inactive | 8.61 µM (active) |  |  | 
17 | Oc1ccc(Cl)cc1Sc1cc(Cl)ccc1O | inactive |  | inactive |  | 26.8 µM (active) | 68.5 µM (active) | inactive | 13.7 µM (active) and 10.6 µM (active) |  | 
18 | CC[C@@]1(O)C(=O)OCc2c1cc1n(c2=O)Cc2c-1nc1ccccc1c2/C=N/OC(C)(C)C | inactive |  | inactive | inactive |  | 0.0376 µM (active) | inactive | 4.73 µM (active) | inactive | 
19 | O=c1c(-c2ccccc2)c1-c1ccccc1 |  | inactive | inactive |  | 13.4 µM (active) |  |  |  |  | inactive
20 | COc1cccc(N)c1 |  | inactive |  | inactive | inactive | inactive | inactive |  | inactive | inactive
21 | CCN(CC)CCNC(=O)c1c(C)[nH]c(/C=C2\C(=O)Nc3ccc(F)cc32)c1C |  |  |  |  | 9.52 µM (active) | 10.6 µM (active) | inactive |  | 29.8 µM (active) | 10.6 µM (active)
22 | Cc1onc(-c2c(Cl)cccc2Cl)c1C(=O)N[C@@H]1C(=O)N2[C@@H]1SC(C)(C)[C@@H]2C(=O)O |  | inactive | inactive | inactive | inactive | inactive | inactive |  |  | inactive
23 | CN(C)c1ccc(SC#N)cc1 |  |  |  |  | inactive | 27.3 µM (active) | inactive |  | inactive | inactive
24 | CCCCCCCCOC(=O)c1ccc(O)cc1 |  | inactive |  | inactive | 48.8 µM (active) | inactive |  |  | inactive | inactive
25 | CCCCc1oc2ccc(NS(C)(=O)=O)cc2c1C(=O)c1ccc(OCCCN(CCCC)CCCC)cc1 | inactive |  | inactive | inactive | 15.1 µM (active) |  | inactive |  |  | 
26 | O=C(Oc1cccc2cccnc12)c1ccccc1 |  |  | inactive | inactive | 7.56 µM (active) | 0.001 µM (active) | inactive |  |  | 
27 | O=[N+]([O-])c1cc([N+](=O)[O-])c2ccc(S(=O)(=O)O)cc2c1O |  |  |  |  | inactive |  |  |  | 24.2 µM (active) | 27.1 µM (active)
